Assay results taken from PubChem BioAssay (EPA / NIEHS).
The source made the active and inactive calls. The calls were made as follows: active = hit-call score of the fitted dose curve at least 0.9, where 1 is the maximum; inactive = score below 0.9.

Legend:
Details in all cases: mRNA level, 48 h; actives raise or lower the signal
[1] = read-out: Apolipoprotein A-V (APOA5) gene, APOA5 (gene 116519); assay: LTEA_HepaRG_APOA5: Life Technologies and Expression Analysis (LTEA) Assay for Apolipoprotein A-V (APOA5) gene using HepaRG (AID 2283474)
How it was run: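 Differentiated HepaRG cells in serum-free induction medium, exposed 48 h in duplicate to eight half-log concentrations topping at 100 uM (0.5% DMSO). APOA5 mRNA by Fluidigm TaqMan qRT-PCR, normalized to ACTB, GAPDH and POLR2A; bidirectional fit versus DMSO.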

[2] = read-out: Apoptosis regulator Bcl-2 (Homo sapiens) (UniProt P10415); assay: LTEA_HepaRG_BCL2: Life Technologies and Expression Analysis (LTEA) Assay for Bcl-2 gene using HepaRG (AID 2283475);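 also: BCL2 transcript by TaqMan qRT-PCR normalised to ACTB GAPDH and POLR2A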
How it was run: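 Expression change of BCL2 mRNA in HepaRG after 48 h dosing, quantified by TaqMan qRT-PCR against three endogenous controls. Concentration-response used eight points up to 100 uM, vehicle 0.5% DMSO.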

[3] = read-out: Bcl-2 (BID) gene, BID (gene 637); assay: LTEA_HepaRG_BID: Life Technologies and Expression Analysis (LTEA) Assay for Bcl-2 (BID) gene using HepaRG (AID 2283476)
How it was run: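 Gain or loss of BID expression is fitted relative to 0.5% DMSO vehicle. Human HepaRG liver cells received a 48 h chemical exposure over an eight-point concentration range.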

Caspase-3 (Homo sapiens) = Caspase-3 (Homo sapiens) (UniProt P42574); assay: LTEA_HepaRG_CASP3: Life Technologies and Expression Analysis (LTEA) Assay for cysteine-aspartic acid protease (CASP3) using HepaRG (AID 2283477)
Chain of Caspase-3 (Homo sapiens) (P42574 whole entry, looked up): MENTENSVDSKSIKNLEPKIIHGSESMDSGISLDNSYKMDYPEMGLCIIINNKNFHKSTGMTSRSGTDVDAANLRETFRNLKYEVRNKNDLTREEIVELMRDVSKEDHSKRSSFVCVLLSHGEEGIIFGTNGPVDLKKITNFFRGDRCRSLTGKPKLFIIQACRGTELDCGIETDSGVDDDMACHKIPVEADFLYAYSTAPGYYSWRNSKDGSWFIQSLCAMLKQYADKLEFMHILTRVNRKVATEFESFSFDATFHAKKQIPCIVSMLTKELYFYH
How it was run: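 Differentiated HepaRG cells, plated 48 h, were treated in duplicate in serum-free induction medium for 48 h with eight half-log concentrations up to 100 uM in 0.5% DMSO. CASP3 mRNA measured by qRT-PCR, normalized to ACTB, GAPDH, POLR2A.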

[4] = read-out: Cytochrome P450 (CYP24A1), CYP24A1 (gene 1591); assay: LTEA_HepaRG_CYP24A1: Life Technologies and Expression Analysis (LTEA) Assay for Cytochrome P450 (CYP24A1) using HepaRG (AID 2283478)
How it was run: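 HepaRG cells plated 48 h, then exposed in duplicate in serum-free induction medium for 48 h to 8-point half-log series from 100 uM in 0.5% DMSO. CYP24A1 mRNA by Fluidigm qRT-PCR, normalized to ACTB, GAPDH, POLR2A; bidirectional fit versus DMSO.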

[5] = read-out: Cytochrome P450 (CYP1A2), CYP1A2 (gene 1544); assay: LTEA_HepaRG_CYP1A2: Life Technologies and Expression Analysis (LTEA) Assay for Cytochrome P450 (CYP1A2) using HepaRG (AID 2283479)
How it was run: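 Differentiated human HepaRG cells in serum-free induction medium exposed 48 hours in duplicate to 8 half-log concentrations from 100 uM, 0.5% DMSO. CYP1A2 mRNA quantified by qRT-PCR, normalized to ACTB, GAPDH and POLR2A; bidirectional fitting versus DMSO.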

[6] = read-out: cysteine-aspartic acid protease (CASP8), CASP8 (gene 841); assay: LTEA_HepaRG_CASP8: Life Technologies and Expression Analysis (LTEA) Assay for cysteine-aspartic acid protease (CASP8) using HepaRG (AID 2283480)
How it was run: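 HepaRG, 48 h exposure, duplicate wells; 8 conc, half-log from 100 uM, 0.5% DMSO. Serum-free induction medium. CASP8 mRNA by TaqMan qRT-PCR, norm. ACTB/GAPDH/POLR2A; gain/loss fitted vs DMSO.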

[7] = read-out: Cytochrome P450 (CYP2B6), CYP2B6 (gene 1555); assay: LTEA_HepaRG_CYP2B6: Life Technologies and Expression Analysis (LTEA) Assay for Cytochrome P450 (CYP2B6) using HepaRG (AID 2283481)
How it was run: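 Differentiated human HepaRG cells in serum-free induction medium, dosed in duplicate for 48 h over 8 half-log concentrations topping at 100 uM (0.5% DMSO). CYP2B6 mRNA measured by TaqMan qRT-PCR, normalized to ACTB, GAPDH, POLR2A; bidirectional fit versus DMSO.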

[8] = read-out: Cytochrome P450 2C19 (Homo sapiens) (UniProt P33261); assay: LTEA_HepaRG_CYP2C19: Life Technologies and Expression Analysis (LTEA) Assay for CYP2C19 using HepaRG (AID 2283482)
How it was run: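 Differentiated HepaRG cells in serum-free induction medium exposed 48 h in duplicate, 8 concentrations from 100 uM by half-log steps in 0.5% DMSO. CYP2C19 mRNA measured by TaqMan qRT-PCR, normalized to ACTB, GAPDH, POLR2A. Bidirectional fit versus DMSO.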

CYP2C8 (gene 1558) = assay: LTEA_HepaRG_CYP2C8: Life Technologies and Expression Analysis (LTEA) Assay for CYP2C8 using HepaRG (AID 2283483)
How it was run: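 CYP2C8 mRNA induction or loss, by qRT-PCR normalized to ACTB/GAPDH/POLR2A, is read in HepaRG cells after 48 h treatment. Concentrations run from 100 uM down in half-log dilutions, with 0.5% DMSO as vehicle and baseline.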

Measured: AC50

Chain of Cytochrome P450 2C19 (Homo sapiens) (P33261 whole entry, looked up): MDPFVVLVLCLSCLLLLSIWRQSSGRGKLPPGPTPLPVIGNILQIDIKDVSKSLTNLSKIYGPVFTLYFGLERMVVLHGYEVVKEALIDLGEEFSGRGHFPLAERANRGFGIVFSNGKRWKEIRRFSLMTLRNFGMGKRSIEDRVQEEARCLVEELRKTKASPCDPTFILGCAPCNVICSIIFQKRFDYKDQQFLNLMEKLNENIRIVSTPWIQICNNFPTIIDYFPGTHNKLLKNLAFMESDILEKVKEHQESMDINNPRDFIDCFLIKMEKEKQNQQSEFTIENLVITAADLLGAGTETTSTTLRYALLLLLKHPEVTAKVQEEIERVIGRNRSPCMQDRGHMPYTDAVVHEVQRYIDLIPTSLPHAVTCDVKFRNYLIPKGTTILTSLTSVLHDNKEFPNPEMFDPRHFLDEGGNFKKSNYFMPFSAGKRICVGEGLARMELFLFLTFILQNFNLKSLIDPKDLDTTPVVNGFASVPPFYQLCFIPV
Chain of Apoptosis regulator Bcl-2 (Homo sapiens) (P10415 whole entry, looked up): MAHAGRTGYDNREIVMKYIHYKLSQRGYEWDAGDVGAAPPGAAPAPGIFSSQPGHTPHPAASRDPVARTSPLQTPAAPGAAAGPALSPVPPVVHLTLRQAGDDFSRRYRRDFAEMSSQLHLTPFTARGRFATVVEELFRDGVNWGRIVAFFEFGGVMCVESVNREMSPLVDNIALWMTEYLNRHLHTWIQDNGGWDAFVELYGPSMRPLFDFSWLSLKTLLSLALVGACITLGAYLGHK

Nc1nc(=S)c2[nH]cnc2[nH]1
inactive: [2] | [3] | Caspase-3 (Homo sapiens) | [4] | [6]
active: [1] 3.48 µM | [5] 3.04 µM | [7] 5.84 µM | [8] 9.48 µM | CYP2C8 (gene 1558) 32.2 µM

O=C(O)c1cccnc1
inactive: [1] | [2] | [3] | Caspase-3 (Homo sapiens) | [4] | [5] | [6] | [7] | CYP2C8 (gene 1558)

CO[C@@H]1COCC[C@@H]1N[C@@H]1CC[C@@](C(=O)N2CCc3ncc(C(F)(F)F)cc3C2)(C(C)C)C1
inactive: [1] | [2] | [3] | Caspase-3 (Homo sapiens) | [4] | [5] | [6] | [7] | [8] | CYP2C8 (gene 1558)

Nc1nc(Cl)nc2c1ncn2[C@H]1C[C@H](O)[C@@H](CO)O1
inactive: [2] | [3] | Caspase-3 (Homo sapiens) | [4] | [6]
active: [1] 1.12 µM | [5] 0.715 µM | [7] 1.22 µM | [8] 2.05 µM | CYP2C8 (gene 1558) 1 µM

Oc1ccc(O)cc1
inactive: [1] | [2] | [3] | Caspase-3 (Homo sapiens) | [4] | [6] | [7] | CYP2C8 (gene 1558)
active: [5] 50 µM

Cc1c(C)c2c(c(C)c1O)CCC(C)(COc1ccc(CC3SC(=O)NC3=O)cc1)O2 (stereo not drawn)
inactive: [1] | [2] | [3] | Caspase-3 (Homo sapiens) | [4] | [6] | CYP2C8 (gene 1558)
active: [5] 15.8 µM | [7] 26.4 µM

CCCC[C@H]1CN(CC2CCOCC2)C(=O)OC12CCN(C1(C)CCN(C(=O)c3c(C)ncnc3C)CC1)CC2
inactive: [1] | [2] | [3] | Caspase-3 (Homo sapiens) | [4] | [5] | [6] | [7] | [8] | CYP2C8 (gene 1558)

CN(C)C(=O)NC1(c2ccccc2)CCN(CC[C@@]2(c3ccc(F)c(F)c3)CN(C(=O)c3ccccc3)CCO2)CC1
inactive: [2] | [3] | Caspase-3 (Homo sapiens) | [4] | [6] | [7] | CYP2C8 (gene 1558)
active: [1] 29.8 µM | [5] 47 µM | [8] 2.65 µM

O=C1NC(=O)C(c2ccccc2)(c2ccccc2)N1
active: [5] 50 µM | [7] 1.18 µM | [8] 14.1 µM | CYP2C8 (gene 1558) 13.1 µM
inactive: [1] | [2] | [3] | Caspase-3 (Homo sapiens) | [4] | [6]

OCC(O)CO
inactive: [1] | [2] | [3] | Caspase-3 (Homo sapiens) | [4] | [5] | [6] | [8] | CYP2C8 (gene 1558)

C=CCc1ccc(OC)c(OC)c1
active: [3] 9.92 µM | [7] 2.13 µM
inactive: [1] | Caspase-3 (Homo sapiens) | [4] | [5] | [6] | [8] | CYP2C8 (gene 1558)

C#CC(O)C(CC)CCCC (stereo not drawn)
inactive: [1] | [2] | [3] | Caspase-3 (Homo sapiens) | [4] | [5] | [6] | CYP2C8 (gene 1558)

C/C=C/C=C/C(=O)O
inactive: [1] | [2] | [3] | Caspase-3 (Homo sapiens) | [4] | [5] | [6] | [8] | CYP2C8 (gene 1558)

CC(C)c1cccc(C(C)C)c1
inactive: [1] | [2] | [3] | Caspase-3 (Homo sapiens) | [5] | [6] | CYP2C8 (gene 1558)

CC(C)NCC(O)c1ccc(O)c(O)c1 (stereo not drawn)
active: [2] 0.239 µM | [5] 0.204 µM
inactive: [1] | Caspase-3 (Homo sapiens) | [4] | [6] | CYP2C8 (gene 1558)

O=C1O[C@H]([C@H](O)CO)C(O)=C1O
inactive: [1] | [2] | [3] | Caspase-3 (Homo sapiens) | [4] | [5] | [6] | [8] | CYP2C8 (gene 1558)

c1ccc2occc2c1
inactive: [1] | [3] | Caspase-3 (Homo sapiens) | [4] | [5] | [6] | [8] | CYP2C8 (gene 1558)
active: [7] 5.44 µM

O=[Si]=O
inactive: [1] | [2] | [3] | Caspase-3 (Homo sapiens) | [4] | [6] | CYP2C8 (gene 1558)
active: [5] 50 µM

OCC(CO)n1cnc(-c2ccc(F)cc2)c1-c1ccnc(Oc2ccccc2)n1
active: [7] 22.6 µM
inactive: [1] | [3] | Caspase-3 (Homo sapiens) | [4] | [5] | [6] | CYP2C8 (gene 1558)

CC(C)c1cccc(C(C)C)c1NC(=O)NS(=O)(=O)c1cc(C(C)(C)O)co1
inactive: [1] | [3] | Caspase-3 (Homo sapiens) | [4] | [5] | [6] | CYP2C8 (gene 1558)
active: [7] 5.18 µM | [8] 8.04 µM

CC1(C)C(=O)NC(=O)N1CO
inactive: [1] | [3] | Caspase-3 (Homo sapiens) | [4] | [5] | [6] | [7] | [8] | CYP2C8 (gene 1558)
